Inconclusive results are not listed. Calls of active or inactive are those of the source. The call rests on the fitted dose curve; in most records, active means well fitted inhibition curve with a large enough effect; inconclusive means small, poorly fitted or top-dose-only effect; inactive means no such curve, though single readings can be large or run the other way.
Potency means the concentration at half of the fitted maximal effect.

A short description of the test: qHTS Screen of the MIPE 4.0 Collection Against Ewings Sarcoma (TC32) (AID 1259256). Further: nearly all actives have a fitted effect of over 45% in size. The conditions noted are these: TC32 Ewing sarcoma viability, CellTiter-Glo, 48 h; series mostly up to 45.8 µM. From the text: There is a large unmet medical need for treatments for Ewing sarcoma, a pediatric sarcoma. We sought to identify compounds that inhibited Ewing sarcoma cells in vitro with the goal to then test promising drugs in two drug combinations in vitro to look for synergistic drug combinations. Promising combinations would then proceed to additional validation, including in vivo testing.
Using the NCATS developed oncology compound library called the Mechanism of Interrogation Plate (MIPE), four Ewing sarcoma cell lines were evaluated (TC32, TC71, RDES, EW8). Compounds, in a 12-point titration series, were incubated with cells for 48 hours and the read out was cell viability (CellTiter-Glo from Promega). These initial experiments were used to select appropriate concentrations of each single agent for subsequent two-drug matrix combinations such that the concentrations in the matrices would span both activity and non-activity.
Cells, in the log phase of growth, were seeded in 5 uL of RPMI plus 5% FBS, […] L-glutamine, 100 U/ml penicillin and 100 ug/ml streptomycin into 1536-well solid-bottom white tissue culture treated Greiner Bio One Plates (789173-F) using a MultiDrop Combi (Thermofisher Scientific) dispenser and a small sterile cassette. One column was media alone to be used as a :"no cells" control. The plates were then covered with sterilized stainless steel gasketed lids from Kalypsys. After allowing cells to attach for 4 hours, 23 nL of test compound or control (negative control DMSO and positive control 9.2 uM Bortezomib-final) were added from a 1536-well polypropylene compound source plate to each well using a 1536 head pin tool from Kalypsys. Cells were then incubated for 48 hours at 37C, 95% relative humidity and 5% CO2. After 48 hours, plates were removed from the incubator and 3 uL of CellTiter-Glo (Promega) was added using an Aurora Flying Reagent Dispenser Bioraptor. Plates were incubated at room temperature for 10 minutes prior to reading the luminescence on the Viewlux (PerkinElmer). The relative luciferase units are used to calculate the percent activity using the activity of DMSO in the cells and no cells columns for normalization of no inhibition and full inhibition respectively.
For orientation: qHTS replaces the single test concentration by a dilution series.
In the case of `N=c1c2c(-c3ccccc3)c(-c3ccccc3)n(Cc3ccccc3)c2ncn1C1CCC(O)CC1` (stereo not given), the Potency was 0.662 µM (active). Then `Cc1ccccc1-n1c(Cn2ncc3c(N)ncnc32)nc2cccc(C)c2c1=O`, with 11.8 µM (active); and `CCNC(=O)CC1N=C(c2ccc(Cl)cc2)c2cc(OC)ccc2-n2c(C)nnc21` (stereo not given), with 16.6 µM (active); and `Cc1c(N)nc([C@H](CC(N)=O)NC[C@@H](N)C(N)=O)nc1C(=O)N[C@H](C(=O)N[C@@H](C)[C@H](O)[C@@H](C)C(=O)N[C@@H](C(=O)NCCc1nc(-c2nc(C(=O)NCCC[S+](C)C)cs2)cs1)[C@@H](C)O)C(O[C@H]1O[C@H](CO)[C@H](O)[C@@H](O)[C@@H]1O[C@H]1O[C@H](CO)[C@@H](O)[C@H](OC(N)=O)[C@H]1O)c1cnc[nH]1` (stereo not given in full), with 0.418 µM (active). `C[C@H]1CCCC=CC2C[C@H](O)C[C@@H]2[C@H](O)C=CC(=O)O1` (stereo not given in full): the Potency result is “inactive”.

Take `O=C(Nc1ccncc1)C(=O)c1cn(Cc2ccc(Cl)cc2)c2ccccc12`: the Potency entry is “inactive”. Then `C[C@]12Cc3cn[nH]c3C[C@@H]1CC[C@@H]1[C@H]2CC[C@@]2(C)[C@H]1CC[C@]2(C)O`, with 3.32 µM (active); and `O=c1[nH]c2ccc(Cl)cc2c(N[C@@H]2CN3CCC2CC3)c1-c1nc2ccccc2[nH]1`, with 0.0833 µM (active). Take `N#C[C@H](O[C@@H]1O[C@H](CO[C@@H]2O[C@H](CO)[C@H](O)[C@H](O)[C@H]2O)[C@H](O)[C@H](O)[C@H]1O)c1ccccc1`: the Potency was 26.4 µM (active). On to `CC[C@@]1(O)C(=O)OCc2c1cc1n(c2=O)Cc2cc3ccccc3nc2-1`, for which the Potency is 0.0037 µM (active). Then `CSCC[C@@H](NC(=O)[C@@H](Cc1ccccc1)NC(=O)CNC(=O)CNC(=O)[C@@H](N)Cc1ccc(O)cc1)C(=O)O`, with “inactive”.

Turning to `C[C@H]([C@H](O)CCC(C)(C)O)[C@H]1CC[C@@]2(O)C3=CC(=O)[C@@H]4C[C@@H](O)[C@@H](O)C[C@]4(C)[C@@H]3CC[C@]12C`, the Potency result is “inactive”.

With `COCC1(CO)C(=O)C2CCN1CC2` (stereo not given), the Potency was 2.35 µM (active). Then `Oc1ccc2c3c1O[C@H]1c4[nH]c5c(c4C[C@@]4(O)[C@@H](C2)N(CC2CC2)CC[C@]314)C[C@@]1(O)[C@H]2Cc3ccc(O)c4c3[C@@]1(CCN2CC1CC1)[C@H]5O4`, with “inactive”. Turning to `c1cc2c(cc1[C@H]1OC[C@H]3[C@H]1CO[C@H]3c1ccc3c(c1)OCO3)OCO2`, the Potency entry was “inactive”. In the case of `CC(C)(O)C=CC(=O)[C@](C)(O)[C@H]1[C@H](O)C[C@]2(C)[C@@H]3CC=C4[C@@H](C=C(O)C(=O)C4(C)C)[C@]3(C)C(=O)C[C@@]12C`, the Potency was 0.0418 µM (active). Take `CC1=NN=C(c2ccc(N)cc2)c2cc3c(cc2C1)OCO3`: the Potency entry was “inactive”. `CC1(N2CCC(n3c([C@@H]4CCCNC4)nc4ccccc43)CC2)CCCCCCC1`: the Potency is 9.35 µM (active). To `COC[C@H]1OC(=O)c2coc3c2[C@@]1(C)C1=C(C3=O)[C@@H]2CC[C@H](O)[C@@]2(C)C[C@@H]1OC(C)=O` belongs 2.09 µM (active). Then `CC(C)N[C@@H]1CCn2c(=O)[nH]c3cccc(c32)[C@@H]1O`, with 8.33 µM (active). For `O=C(N[C@H]1CN2CCC1CC2)c1ccc(Cl)cc1`, the Potency is 14.8 µM (active). Turning to `CC(=O)Nc1ccc(OC[C@](C)(O)C(=O)Nc2ccc([N+](=O)[O-])c(C(F)(F)F)c2)cc1`, the Potency result was “inactive”. With `CN1CCN(c2ccc([N+](=O)[O-])c3no[n+]([O-])c23)CC1`, the Potency is 18.7 µM (active). Then `CC(C)(C)[C@]1(O)C[C@@H]2OC(=O)C[C@@]23C(=O)O[C@@H]2OC(=O)[C@H](O)C213` (stereo not given in full), with “inactive”; and `CN1[C@H]2CC(O)C[C@H]1[C@H]1O[C@H]12` (stereo not given in full), with 23.5 µM (active); and `C1=C2CCCN[C@H]2[C@@H]2C[C@H]1[C@@H]1CCCCN1C2`, with “inactive”. To `CC(C)(O)C(=O)Nc1ccc([N+](=O)[O-])c(C(F)(F)F)c1` belongs 23.5 µM (active); to `COc1cc([C@@H]2c3cc4c(cc3[C@@H](O)C3COC(=O)C32)OCO4)cc(OC)c1O` (stereo not given in full), “inactive”.

Turning to `CCCC[N+]1(C)[C@H]2CC(OC(=O)[C@H](CO)c3ccccc3)C[C@H]1[C@H]1O[C@H]12` (stereo not given in full), the Potency entry is “inactive”.

Turning to `Cc1c(C(=O)Nc2cccc(C(F)(F)F)c2)cc(-c2ccccc2)n1CCCN1CCOCC1`, the Potency was 8.33 µM (active).

For the compound `COC1=CC(C)=C[C@@H](C)[C@@H](O)[C@@H](C)CC(C)=CC=C[C@H](OC)[C@H]([C@@H](C)[C@@H](O)[C@H](C)[C@@]2(O)C[C@@H](O)[C@H](C)[C@@H](C(C)C)O2)OC1=O`, the Potency is 0.0033 µM (active). To `CO[C@H]1CCC(O[C@H]2C[C@H]([C@]3(C)CC[C@]4(C[C@H](O)[C@@H](C)[C@@H]([C@@H](C)C=C(C)C(=O)[C@H](C)C[C@H](C)C(=O)O)O4)O3)O[C@]3(O[C@@H]([C@H]4O[C@@](O)(CO)[C@H](C)C[C@H]4C)C[C@H]3C)[C@H]2C)O[C@H]1C` (stereo not given in full) belongs 0.418 µM (active); to `NC1CC1c1ccccc1` (stereo not given), “inactive”.

Take `CC(C)(C)c1cc(C=C(C#N)C#N)cc(Br)c1O`: the Potency is 26.4 µM (active). Then `C[C@](O)(COc1ccc(C#N)cc1)C(=O)Nc1ccc(C#N)c(C(F)(F)F)c1`, with “inactive”; and `O=C(N[C@@H](COc1ccc2[nH]c(=O)[nH]c2c1)c1ccccc1)c1cccn(Cc2ccc(F)c(F)c2)c1=O`, with 18.7 µM (active); and `C[C@@]12OC(=O)[C@]1([C@@H](O)[C@@H]1C=CCCC1)NC(=O)[C@H]2CCCl`, with 0.0418 µM (active).

On to `O=C1CCC[C@@H]2[C@H]3CCCN4CCC[C@@H](CN12)[C@@H]34`, for which the Potency entry is “inactive”. Then `CC(C)[C@H]1C(=O)N[C@H](CO)Cc2c[nH]c3cccc(c23)N1C`, with 0.166 µM (active).

On to `O=c1[nH]c2ccccc2n1C1CCN(Cc2ccc(-c3[nH]c4cc5ncnc5cc4nc3-c3ccccc3)cc2)CC1`, for which the Potency was 20.9 µM (active).

The record behind these values is PubChem BioAssay (NCATS).
